Reference: PubChem BioAssay (EPA / NIEHS)
Values joined by “and” are separate entries in the source; they are usually repeats but may differ in a detail not shown here. Equal values may be shown once. Inconclusive results are not listed. Where a structure was tested more than once in an assay, its records may differ in their call. Active and inactive are the calls of the source. How the source made its calls, unless noted: active means hit-call score of the fitted dose curve at least 0.9, where 1 is the maximum; inconclusive means response in the unintended direction; inactive means score below 0.9.

Experiments:
[1] = target: Cellular tumor antigen p53 (Homo sapiens) (UniProt P04637); assay: TOX21_p53_BLA_p4_ratio: Tox21 HCT-116 p53 Agonism Beta-lactamase Assay, Ratio, Phase 4 (AID 2283601)
Procedure, shortened: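 HCT116 cells carrying an inducible beta-lactamase reporter were plated at 4000 cells/well, rested 5 h, then exposed to compounds in DMSO (217-fold dilution) for 16 h at 37C. CCF4-AM substrate was loaded 2 h at room temperature; 460/530 nm emission ratio scored gain-of-signal versus DMSO.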

[2] = Tanguay_ZF_120hpf_MORT_legacy: (Legacy) Oregon State University Tanguay Lab 120 Hour Post-fertilization zebrafish Assay for Mortality (AID 2283633);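 on AC50: fitted as increase in binary mortality versus DMSO negative control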
Procedure, shortened: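 Dechorionated Tropical 5D wild-type zebrafish embryos, one per well from 6 hpf, static exposure in 0.64% DMSO at 28C until 120 hpf. Mortality scored as binary by brightfield microscopy at 24 and 120 hpf.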

[3] = Tanguay_ZF_120hpf_YSE_legacy: (Legacy) Oregon State University Tanguay Lab 120 Hour Post-fertilization zebrafish Assay for Yolk Sac Edema (AID 2283634);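 on AC50: actives raise the incidence of yolk sac edema above the DMSO baseline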
Procedure, shortened: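 Dechorionated Tropical 5D wild-type zebrafish embryos were exposed statically, one per well, from 6 to 120 hpf at 28C in 0.64% DMSO. Yolk sac edema was scored present/absent by brightfield at 120 hpf, and dead embryos were excluded.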

[4] = Tanguay_ZF_120hpf_AXIS_legacy: (Legacy) Oregon State University Tanguay Lab 120 Hour Post-fertilization zebrafish Assay for Body Axis Malformation (AID 2283635);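 on AC50: potency for an increased fraction of larvae scored with body axis malformation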
Procedure, shortened: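 Dechorionated wild-type Tropical 5D zebrafish embryos, one per well, statically exposed from 6 hpf to 120 hpf at 28C in 0.64% DMSO final. Body axis malformation scored present/absent by brightfield microscopy at 120 hpf; dead embryos excluded.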

[5] = Tanguay_ZF_120hpf_EYE_legacy: (Legacy) Oregon State University Tanguay Lab 120 Hour Post-fertilization zebrafish Assay for Eye Malformation (AID 2283636);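 further: binary presence or absence of eye malformation scored by brightfield in 120 hpf larvae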
Procedure, shortened: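 Dechorionated wild-type Tropical 5D zebrafish embryos were exposed statically from 6 hpf, one per well, to 120 hpf at 28C in sealed, foil-covered plates with 0.64% DMSO. Eye malformation was scored present/absent by brightfield microscopy against DMSO controls.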

[6] = Tanguay_ZF_120hpf_SNOU_legacy: (Legacy) Oregon State University Tanguay Lab 120 Hour Post-fertilization zebrafish Assay for Snout Malformation (AID 2283637)
Procedure, shortened: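 Tropical 5D wild-type zebrafish embryos, dechorionated with pronase at 4 hpf, were exposed singly from 6 hpf to 120 hpf statically at 28C in 0.64% DMSO. Snout malformation was scored present/absent by brightfield microscopy, fitted against DMSO.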

[7] = Tanguay_ZF_120hpf_JAW_legacy: (Legacy) Oregon State University Tanguay Lab 120 Hour Post-fertilization zebrafish Assay for Jaw Malformation (AID 2283638);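 on AC50: active means more embryos with jaw malformation than DMSO controls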
Procedure, shortened: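 Dechorionated Tropical 5D wild-type zebrafish embryos, one per well, exposed statically from 6 hpf to 120 hpf at 28C in 0.64% DMSO. Jaw malformation was scored by brightfield microscopy as present or absent. It was not scored in dead embryos.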

[8] = Tanguay_ZF_120hpf_OTIC_legacy: (Legacy) Oregon State University Tanguay Lab 120 Hour Post-fertilization zebrafish Assay for Otic Vesicle Malformation (AID 2283639)
Procedure, shortened: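 Tropical 5D wild-type zebrafish embryos were exposed statically in sealed, foil-covered plates at 28C until 120 hpf, with 0.64% (vol/vol) DMSO final. Otic vesicle malformation was scored present/absent by brightfield microscopy, with DMSO as baseline.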

[9] = Tanguay_ZF_120hpf_PE_legacy: (Legacy) Oregon State University Tanguay Lab 120 Hour Post-fertilization zebrafish Assay for Pericardial Edema (AID 2283640);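 on AC50: potency for increased incidence of pericardial edema versus DMSO baseline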
Procedure, shortened: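 Tropical 5D wild-type zebrafish embryos were statically exposed until 120 hpf at 28C, with 0.64% DMSO final. Pericardial edema was scored by brightfield as present or absent; endpoints were not scored in dead embryos.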

[10] = Tanguay_ZF_120hpf_BRAI_legacy: (Legacy) Oregon State University Tanguay Lab 120 Hour Post-fertilization zebrafish Assay for Brain Malformation (AID 2283641)
Procedure, shortened: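 Tropical 5D wild-type zebrafish embryos exposed statically until 120 hpf at 28C, 0.64% DMSO final, sealed and dark. Brain malformation scored present/absent by brightfield at 120 hpf; dead embryos excluded. Trimethyltin chloride 5uM positive control.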

[11] = Tanguay_ZF_120hpf_SOMI_legacy: (Legacy) Oregon State University Tanguay Lab 120 Hour Post-fertilization zebrafish Assay for Somite Malformation (AID 2283647)
Procedure, shortened: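 Dechorionated Tropical 5D wild-type zebrafish embryos, one per well from 6 hpf, statically exposed at 28C to 120 hpf in 0.64% DMSO; somite malformation scored present/absent by brightfield; trimethyltin 5 uM positive control; dead embryos not scored.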

[12] = Tanguay_ZF_120hpf_CFIN_legacy: (Legacy) Oregon State University Tanguay Lab 120 Hour Post-fertilization zebrafish Assay for Caudal Fin Malformation (AID 2283649)
Procedure, shortened: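 Dechorionated Tropical 5D wild-type embryos, one per well from 6 hpf, static exposure to 120 hpf at 28C in 0.64% DMSO. Caudal fin malformation scored by brightfield as present/absent; not scored in dead embryos.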

[13] = Tanguay_ZF_120hpf_CIRC_legacy: (Legacy) Oregon State University Tanguay Lab 120 Hour Post-fertilization zebrafish Assay for Circulatory Malformation (AID 2283651)
Procedure, shortened: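 Tropical 5D wild-type embryos, dechorionated with pronase at 4 hpf, were placed singly in wells at 6 hpf and exposed statically at 28C to 120 hpf (0.64% DMSO final). Circulatory malformation was scored present/absent by brightfield microscopy.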

[14] = Tanguay_ZF_120hpf_SWIM_legacy: (Legacy) Oregon State University Tanguay Lab 120 Hour Post-fertilization zebrafish Assay for Swim Bladder Malformation (AID 2283654);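 further: swim bladder malformation in each larva scored yes or no under brightfield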
Procedure, shortened: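 Dechorionated Tropical 5D wild-type embryos, placed singly from 6 hpf, were statically exposed at 28C to 120 hpf with 0.64% DMSO final; swim bladder malformation was scored present/absent by brightfield microscopy, gain of signal relative to DMSO controls.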

[15] = Tanguay_ZF_120hpf_TRUN_legacy: (Legacy) Oregon State University Tanguay Lab 120 Hour Post-fertilization zebrafish Assay for Truncated Body (AID 2283655)
Procedure, shortened: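 Dechorionated Tropical 5D wild-type embryos placed singly from 6 hpf and statically exposed to 120 hpf at 28C, final DMSO 0.64%. Truncated body scored as present/absent by brightfield; not scored in dead embryos.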

[16] = read-out: solute carrier (SLC22A6), SLC22A6 (gene 9356); assay: LTEA_HepaRG_SLC22A6: Life Technologies and Expression Analysis (LTEA) Assay for solute carrier (SLC22A6) using HepaRG (AID 2283653; active means hit-call score of the fitted dose curve at least 0.9, where 1 is the maximum; inactive means score below 0.9); details: mRNA level, 48 h; actives raise or lower the signal
Procedure, shortened: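 Differentiated HepaRG cells exposed 48 h in serum-free induction medium to 8 half-log concentrations, top 100 uM, in 0.5% DMSO; SLC22A6 mRNA by Fluidigm qRT-PCR normalized to ACTB, GAPDH, POLR2A, fitted bidirectionally versus DMSO.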

[17] = TOX21_p53_BLA_p5_viability: Viability Assessment in the Tox21 HCT-116 p53 Agonism Beta-lactamase Assay, Phase 5 (AID 2283600)
Procedure, shortened: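 HCT-116 p53 beta-lactamase reporter cells, 4000/well, were exposed to compound (pin transfer, 217-fold dilution) for 16 hours at 37C. Cellular ATP was read by CellTiter-Glo luminescence after 30 min at room temperature.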

[18] = Tanguay_ZF_120hpf_PFIN_legacy: (Legacy) Oregon State University Tanguay Lab 120 Hour Post-fertilization zebrafish Assay for Pectoral Fin Malformation (AID 2283648);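 further: each larva judged yes or no for fin defect by brightfield with dead larvae skipped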
Procedure, shortened: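 Tropical 5D wild-type embryos, dechorionated with pronase at 4 hpf, were placed singly in wells at 6 hpf and statically exposed until 120 hpf at 28C, sealed and dark, with 0.64% (vol/vol) final DMSO; pectoral fin malformation scored present/absent.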

Measured: AC50

Chain of Cellular tumor antigen p53 (Homo sapiens) (P04637 whole entry, looked up): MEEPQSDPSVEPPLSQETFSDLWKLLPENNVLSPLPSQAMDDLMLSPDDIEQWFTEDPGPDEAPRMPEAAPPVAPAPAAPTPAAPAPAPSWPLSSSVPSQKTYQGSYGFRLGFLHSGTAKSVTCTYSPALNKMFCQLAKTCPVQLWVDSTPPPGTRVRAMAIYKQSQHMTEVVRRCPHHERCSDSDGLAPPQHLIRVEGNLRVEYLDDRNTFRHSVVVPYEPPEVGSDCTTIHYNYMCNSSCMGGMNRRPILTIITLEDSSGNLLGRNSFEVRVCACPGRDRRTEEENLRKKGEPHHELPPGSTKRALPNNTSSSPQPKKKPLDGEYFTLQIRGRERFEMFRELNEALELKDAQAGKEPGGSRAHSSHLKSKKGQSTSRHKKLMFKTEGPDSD

CCCCNC(=O)OCC#CI
active: [1] 12.8 µM | [2] 24 µM
inactive: [1] | [3] | [4] | [5] | [6] | [7] | [8] | [9] | [10] | [11] | [12] | [13] | [14] | [15]

CO/C=C(/C(=O)OC)c1ccccc1Oc1cc(Oc2ccccc2C#N)ncn1
inactive: [1] | [2] | [3] | [4] | [5] | [6] | [7] | [8] | [9] | [10] | [11] | [12] | [13] | [16] | [14] | [15]
active: [2] 7.48 µM and 1.44 µM | [3] 5.69 µM | [9] 5.47 µM

CCCCC(CC)COC(=O)c1ccccc1C(=O)OCC(CC)CCCC (stereo unspecified)
not listed: [9] | [16] | [18]
inactive: all other assays above

CCNc1nc(Cl)nc(NCC)n1
not listed: [16] | [17] | [18]
inactive: all other assays above

CCNc1nc(Cl)nc(NC(C)C)n1
not listed: [16] | [17]
inactive: all other assays above

COC(=O)N(OC)c1ccccc1COc1ccn(-c2ccc(Cl)cc2)n1
active: [1] 1.67 µM | [2] 0.367 µM
not listed: [16] | [17] | [18]
inactive: all other assays above

CCOC(=O)C(Cl)Cc1cc(-n2nc(C)n(C(F)F)c2=O)c(F)cc1Cl (stereo unspecified)
active: [3] 1.27 µM | [4] 4.23 µM | [5] 1.7 µM | [6] 4.26 µM | [7] 5.22 µM | [8] 1.82 µM | [9] 2.58 µM | [10] 2.91 µM | [11] 2.22 µM | [12] 5.09 µM
inactive: [1] | [2] | [13] | [14] | [15]

COC(=O)c1ccccc1C(=O)OC
not listed: [16] | [17] | [18]
inactive: all other assays above

N#Cc1nn(-c2c(Cl)cc(C(F)(F)F)cc2Cl)c(N)c1S(=O)C(F)(F)F (stereo unspecified)
active: [3] 0.0235 µM | [4] 4.62 µM
not listed: [11] | [16] | [18]
inactive: all other assays above

C=CCC1=C(C)C(OC(=O)C2C(C=C(C)C)C2(C)C)CC1=O (stereo unspecified)
not listed: [16] | [17] | [18]
inactive: all other assays above

CCOC(=O)CC(SP(=S)(OC)OC)C(=O)OCC (stereo unspecified)
active: [3] 37.4 µM | [4] 34.6 µM | [5] 38.7 µM | [6] 38.1 µM | [7] 33.7 µM | [9] 37 µM | [11] 32 µM | [12] 36.2 µM | [14] 28.8 µM | [15] 34.2 µM
inactive: [1] | [2] | [8] | [10] | [13]
